Assay results as given in PubChem BioAssay (NCATS).
Where “and” joins values, the source holds several entries; their conditions need not be identical. Equal entries are not always repeated. Records with an inconclusive call do not appear. A call without a number means that no potency is given here. Calls of active or inactive are those of the source. Unless noted, the call rests on the fitted dose curve; in most records, active means well fitted curve in the direction sought with a large enough effect; inconclusive means small, poorly fitted or top-dose-only effect, or another doubt; inactive means no such curve, though single readings can be large; an effect the other way counts as inactive or inconclusive.

Tests used:
[1] = target: 3',5'-cyclic-AMP phosphodiesterase 4B (Homo sapiens) (UniProt Q07343); test: qHTS Assay for Inhibitors of PDE-IV (AID 607; active means well fitted activation curve with a large enough effect in the main read-out, with a control signal flat, not every such curve was filed as active)
Procedure, shortened: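 HEK293 ACTOne cells with CNG channel (1000/well), endogenous PDE4; membrane potential dye, compounds up to 22.9 uM final. Fluorescence Ex 535/Em 590; RO 20-1724 (100 uM final) as reference.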

[2] = target: Guanine nucleotide-binding protein G(i) subunit alpha-1 (Homo sapiens) (UniProt P63096); test: qHTS Assay for Inhibitors of RGS12 GoLoco Motif Activity (Green Fluorophore) (AID 879);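 further: negative values mean loss of peptide binding seen as reduced polarization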
Procedure, shortened: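 Fluorescence polarization assay: 50 nM Gαi1 with 10 nM FITC-labeled RGS12 GoLoco peptide in 10 mM Tris pH 7.5, 150 mM NaCl, 0.1 mM GDP, 0.05% NP40, 10 min at room temperature with compound.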

[3] = target: Cytochrome P450 3A4 (Homo sapiens) (UniProt P08684); test: qHTS Assay for Inhibitors and Substrates of Cytochrome P450 3A4 (AID 884); further: series mostly up to about 57 µM; nearly all actives have a fitted effect of over 50% in size
Procedure, shortened: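 20 nM human CYP3A4 with 25 uM Luciferin-PPXE (at KM) in 200 mM KPO4, preincubated 10 min with compound; NADPH regeneration started a 60 min RT reaction. Luciferin detected by luminescence, normalized to 57 uM ketoconazole as full inhibition.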

[4] = target: Cytochrome P450 2D6 (Homo sapiens) (UniProt P10635); test: qHTS Assay for Inhibitors and Substrates of Cytochrome P450 2D6 (AID 891); further: nearly all actives have a fitted effect of over 60% in size; further: potency means the concentration at half of the fitted maximal effect
Procedure, shortened: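 Human CYP2D6 (5 nM) with 30 uM Luciferin-ME EGE (at Km) in 100 mM KPO4, compound preincubated 10 min, then NADPH regeneration system for 60 min at room temperature. Luciferin read by luminescence; normalized to 1.43 uM quinidine.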

[5] = target: Cytochrome P450 3A4 (Homo sapiens) (UniProt P08684); test: qHTS Assay for Activators of Cytochrome P450 3A4 (AID 885); further: nearly all actives have a fitted effect of over 65% in size; further: potency means the concentration at half of the fitted maximal effect
Procedure, shortened: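 Human CYP3A4 (20 nM) with Luciferin-PPXE at 25 uM (its KM) in 200 mM KPO4; 10 min compound preincubation, then NADPH regeneration and 60 min reaction at RT. Luciferin read by luminescence; normalized to 57 uM ketoconazole full inhibition.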

[6] = qHTS Assay for Identification of Small Molecule Antagonists for NFkB Signaling Pathway (AID 895; active means well fitted inhibition curve with a large enough effect in the signal ratio, with a control signal flat, not every such curve was filed as active; the % refers to the signal ratio; further: potency means the concentration at half of the fitted maximal effect)
Procedure, shortened: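 ME-180 NFkB-bla cells (beta-lactamase under NFkB response element), plated overnight, treated with compound then 10 pM TNF alpha (about EC50) for 5 hrs at 37 C. LiveBLAzer FRET read at 460/530 nm emission, 405 nm excitation.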

Sequence of Cytochrome P450 2D6 (Homo sapiens) (P10635 whole entry, looked up): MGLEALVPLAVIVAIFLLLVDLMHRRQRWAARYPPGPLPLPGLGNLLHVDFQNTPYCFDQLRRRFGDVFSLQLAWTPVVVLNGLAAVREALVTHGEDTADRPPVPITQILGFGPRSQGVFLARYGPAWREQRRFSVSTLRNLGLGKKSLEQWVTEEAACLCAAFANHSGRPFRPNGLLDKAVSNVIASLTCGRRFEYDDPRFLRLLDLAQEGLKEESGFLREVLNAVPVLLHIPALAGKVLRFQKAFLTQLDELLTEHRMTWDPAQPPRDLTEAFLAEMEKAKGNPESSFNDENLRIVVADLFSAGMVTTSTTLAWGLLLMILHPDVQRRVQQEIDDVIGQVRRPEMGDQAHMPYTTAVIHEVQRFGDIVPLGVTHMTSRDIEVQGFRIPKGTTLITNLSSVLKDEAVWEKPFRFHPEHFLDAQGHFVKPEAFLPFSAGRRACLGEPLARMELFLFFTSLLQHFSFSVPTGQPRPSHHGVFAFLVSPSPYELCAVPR
Sequence of 3',5'-cyclic-AMP phosphodiesterase 4B (Homo sapiens) (Q07343 whole entry, looked up): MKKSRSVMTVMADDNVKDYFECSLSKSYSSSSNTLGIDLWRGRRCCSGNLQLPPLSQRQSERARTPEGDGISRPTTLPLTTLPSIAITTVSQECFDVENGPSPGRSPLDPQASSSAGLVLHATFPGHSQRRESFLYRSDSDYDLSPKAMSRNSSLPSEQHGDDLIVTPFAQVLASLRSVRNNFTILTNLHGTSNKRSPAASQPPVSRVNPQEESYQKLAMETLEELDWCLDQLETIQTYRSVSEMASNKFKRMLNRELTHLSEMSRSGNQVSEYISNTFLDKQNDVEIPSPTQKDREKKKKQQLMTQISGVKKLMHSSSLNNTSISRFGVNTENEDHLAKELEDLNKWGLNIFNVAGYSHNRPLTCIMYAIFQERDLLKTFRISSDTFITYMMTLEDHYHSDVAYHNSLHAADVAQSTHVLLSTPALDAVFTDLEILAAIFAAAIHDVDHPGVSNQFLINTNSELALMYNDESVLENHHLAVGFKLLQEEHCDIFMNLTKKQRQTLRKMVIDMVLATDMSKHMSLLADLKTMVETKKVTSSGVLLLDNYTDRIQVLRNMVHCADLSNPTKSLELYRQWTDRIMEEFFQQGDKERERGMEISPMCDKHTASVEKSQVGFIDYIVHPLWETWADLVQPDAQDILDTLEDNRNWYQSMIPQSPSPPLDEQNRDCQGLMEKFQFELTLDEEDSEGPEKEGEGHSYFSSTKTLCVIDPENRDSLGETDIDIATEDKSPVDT
Sequence of Guanine nucleotide-binding protein G(i) subunit alpha-1 (Homo sapiens) (P63096 whole entry, looked up): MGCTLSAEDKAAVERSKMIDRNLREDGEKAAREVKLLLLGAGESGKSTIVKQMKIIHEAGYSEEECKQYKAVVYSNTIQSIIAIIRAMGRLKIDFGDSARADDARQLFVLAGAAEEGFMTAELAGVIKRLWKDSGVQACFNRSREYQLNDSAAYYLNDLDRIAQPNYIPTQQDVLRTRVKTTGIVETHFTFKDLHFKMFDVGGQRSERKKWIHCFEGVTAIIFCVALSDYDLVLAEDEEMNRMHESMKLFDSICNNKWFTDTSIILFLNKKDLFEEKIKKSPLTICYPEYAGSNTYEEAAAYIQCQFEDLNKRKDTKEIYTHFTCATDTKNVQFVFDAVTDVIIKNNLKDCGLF
Sequence of Cytochrome P450 3A4 (Homo sapiens) (P08684 whole entry, looked up): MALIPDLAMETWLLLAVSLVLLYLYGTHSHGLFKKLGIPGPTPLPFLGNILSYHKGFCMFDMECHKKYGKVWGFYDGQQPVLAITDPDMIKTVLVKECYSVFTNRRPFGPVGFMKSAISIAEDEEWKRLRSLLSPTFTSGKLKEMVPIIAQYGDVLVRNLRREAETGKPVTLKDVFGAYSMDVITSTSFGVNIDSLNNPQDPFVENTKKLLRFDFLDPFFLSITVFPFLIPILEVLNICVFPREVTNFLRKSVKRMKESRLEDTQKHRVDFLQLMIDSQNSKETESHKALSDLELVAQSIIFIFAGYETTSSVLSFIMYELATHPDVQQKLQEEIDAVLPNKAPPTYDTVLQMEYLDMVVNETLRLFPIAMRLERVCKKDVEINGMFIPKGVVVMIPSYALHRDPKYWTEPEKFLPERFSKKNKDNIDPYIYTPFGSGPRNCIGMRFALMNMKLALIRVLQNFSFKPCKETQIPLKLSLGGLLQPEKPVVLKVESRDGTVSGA

Compound: CN1CCN(CC(=O)N2c3ccccc3C(=O)Nc3cccnc32)CC1
- Potency [1]: inactive
- Potency [2]: inactive
- outcome [3]: inactive

Compound: C#CCN(C)CCCOc1ccc(Cl)cc1Cl
- Potency [1]: inactive
- Potency [2]: inactive
- Potency [4]: 2 µM (active) and 398 nM (active)

Compound: O=C(CCNNC(=O)c1ccncc1)NCc1ccccc1
- Potency [1]: inactive
- Potency [2]: inactive
- Potency [5]: inactive

Compound: CCCOc1ccccc1-c1nc2n[nH]nc2c(=O)[nH]1
- Potency [1]: inactive
- Potency [2]: inactive
- outcome [3]: inactive
- Potency [6]: inactive

Compound: c1cc(CN2CCCCC2)cc(OCCCNc2nc3ccccc3s2)c1
- Potency [1]: inactive
- Potency [2]: inactive
- Potency [5]: inactive

Compound: FC(F)(F)c1ccccc1-n1ccnc1
- Potency [1]: inactive
- Potency [2]: inactive
- Potency [4]: 6.31 µM (active)

Compound: CCCC(C(=O)OCCN(CC)CC)(c1ccccc1)c1ccccc1
- Potency [1]: inactive
- Potency [2]: inactive
- Potency [5]: inactive
- Potency [4]: 63.1 nM (active) and 15.8 nM (active)

Compound: COC(=O)[C@@H](N)Cc1ccc(O)c(O)c1
- Potency [1]: inactive
- Potency [2]: inactive
- Potency [5]: inactive

Compound: CC(C)NNC(=O)c1ccncc1
- Potency [1]: inactive
- Potency [2]: inactive
- outcome [3]: inactive

Compound: CC(=O)OC(C)C[N+](C)(C)C (stereo unspecified)
- outcome [3]: inactive

Compound: CC(C)(Oc1ccc(CCNC(=O)c2ccc(Cl)cc2)cc1)C(=O)O
- Potency [1]: inactive
- outcome [3]: inactive

Compound: COc1cc2c(cc1OC)-c1cc(=Nc3c(C)cc(C)cc3C)n(C)c(=O)n1CC2
- Potency [2]: inactive
- Potency [5]: inactive
- Potency [6]: 5.62 µM (active)

Compound: CN(C)CCN(Cc1cccs1)c1ccccn1
- Potency [1]: inactive
- outcome [3]: inactive

Compound: N[C@@H](COP(=O)(O)O)C(=O)O
- Potency [2]: inactive
- Potency [5]: inactive
- Potency [6]: inactive

Compound: CCCCCCCC/C=C\CCCCCCCC(=O)NCc1ccc(O)c(OC)c1
- Potency [1]: inactive
- Potency [5]: inactive
- Potency [4]: 3.16 µM (active)

Compound: C[C@]12CCC(=O)C=C1CC[C@@H]1[C@@H]2CC[C@@]2(C)[C@H]1CC[C@]2(O)C(=O)CO
- Potency [2]: inactive

Compound: C=CCc1ccccc1OCC(O)CNC(C)C (stereo unspecified)
- outcome [3]: inactive

Compound: CCN(CC)CC(=O)Nc1c(C)cccc1C
- Potency [1]: inactive
- Potency [2]: inactive
- Potency [6]: inactive

Compound: C[C@]12CCC(=O)C=C1CC[C@@H]1[C@@H]2C(=O)C[C@@]2(C)[C@H]1CC[C@]2(O)C(=O)CO
- Potency [2]: inactive
- Potency [5]: inactive
- Potency [6]: inactive

Compound: C[C@H](CS)C(=O)N1CCC[C@H]1C(=O)O
- Potency [2]: inactive
- outcome [3]: inactive
- Potency [4]: inactive

Compound: CCC(=O)c1ccc2c(c1)N(CCCN(C)C)c1ccccc1S2
- Potency [1]: inactive
- Potency [2]: inactive
- Potency [4]: 2 µM (active)
- Potency [6]: inactive

Compound: Cc1ccc(Cl)c(Nc2ccccc2C(=O)O)c1Cl
- Potency [2]: inactive
- outcome [3]: inactive
- Potency [5]: 20 µM (active) and 12.6 µM (active) and 25.1 µM (active)

Compound: CN(C)CC/C=C1\c2ccccc2COc2ccccc21
- Potency [1]: inactive
- Potency [2]: inactive
- Potency [4]: 3.16 µM (active) and 3.98 µM (active)

Compound: CCCN(CCC)C(=O)C(CCC(=O)O)NC(=O)c1ccccc1 (stereo unspecified)
- outcome [3]: inactive

Compound: CC(=O)Oc1cc(C(C)C)c(OCCN(C)C)cc1C
- Potency [1]: inactive
- Potency [2]: inactive
- Potency [6]: inactive

Compound: OCCN1CCN(CCCN2c3ccccc3C=Cc3ccccc32)CC1
- Potency [2]: inactive
- Potency [5]: inactive

Compound: CCCCCN(CCCCC)C(=O)C(CCC(=O)O)NC(=O)c1ccc(Cl)c(Cl)c1 (stereo unspecified)
- outcome [3]: inactive

Compound: CCc1c(C)[nH]c2c1C(=O)C(CN1CCOCC1)CC2 (stereo unspecified)
- Potency [2]: inactive

Compound: CC(C)NCC(O)c1cc(O)cc(O)c1 (stereo unspecified)
- outcome [3]: inactive

Compound: O=C(O)CN(CCOCCOCCN(CC(=O)O)CC(=O)O)CC(=O)O
- Potency [1]: inactive
- Potency [2]: inactive
- Potency [6]: inactive
